In PubChem BioAssay (Tox21):
Unmarked numbers belong to inactive results. Inconclusive results are not listed. Where a call stands in place of a potency, no number is given. Calls of active or inactive are those of the source. Calls follow the shape of the dose curve; as a rule, active = well fitted curve in the direction sought with a large enough effect in the repeat runs; inconclusive = weak or mixed curves; inactive = no such curve, though single readings can be large; an effect the other way counts as inactive or inconclusive.

Columns and labels:
[1] = Caspase-3/7 induction in HepG2 cells by small molecules, qHTS assay (AID 1346978); conditions: HepG2 caspase-3/7 activation, Caspase-Glo luminescence, 17 h; series mostly up to 92.4 µM; also: nearly all actives have a fitted effect of over 15% in size
How it was run: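 Wild-type HepG2 cells, 2,000/well, settled 5 hr at 37 C and 5% CO2, then compound-treated for 17 hr; caspase-3/7 activity read by luminescent Caspase-Glo 3/7 after 30 min at room temperature.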

[2] = Caspase-3/7 induction in CHO-K1 cells by small molecules, qHTS cell viability counter screen (AID 1346979); conditions: CellTiter-Fluor fluorescence, 17 h; series mostly up to 92.4 µM; also: nearly all actives have a fitted effect of over 35% in size; also: potency is read from the fitted curve at half-maximal effect
How it was run: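 Viability readout by fluorescence (CellTiter-Fluor) on wild-type CHO-K1 cells exposed for 16hr at 37C and 5% CO2 to compounds delivered in DMSO; reagent incubated 1hr before reading.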

[3] = Caspase-3/7 induction in CHO-K1 cells by small molecules, qHTS assay (AID 1346980); conditions: CHO-K1 caspase-3/7 induction, Caspase-Glo luminescence, 17 h; series mostly up to 92.4 µM; also: nearly all actives have a fitted effect of over 15% in size
How it was run: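 Wild-type CHO-K1 cells exposed to compounds for 17hr at 37 C, 5% CO2. Caspase-3/7 activity then measured by Caspase-Glo 3/7 luminescence after 30min at room temperature.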

[4] = Caspase-3/7 induction in HepG2 cells by small molecules, qHTS cell viability counter screen (AID 1346981); conditions: CellTiter-Fluor fluorescence, 17 h; series mostly up to 92.4 µM; also: nearly all actives have a fitted effect of over 30% in size
How it was run: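 Viability determined by CellTiter-Fluor fluorescence in HepG2 wells also used for the luminescent Caspase-Glo 3/7 read. Compounds were present for 16 hr at 37 C, 5% CO2 before reagent addition.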

[5] = biological target: Nuclear receptor subfamily 1 group I member 2 (Homo sapiens) (UniProt O75469); test: Human pregnane X receptor (PXR) small molecule agonists, qHTS assay (AID 1346982); conditions: PXR-Luc HepG2, CYP3A4 luciferase reporter, 24 h; series mostly up to 92.4 µM; also: nearly all actives have a fitted effect of over 35% in size; also: potency is read from the fitted curve at half-maximal effect
Nuclear receptor subfamily 1 group I member 2 (Homo sapiens), sequence (O75469 whole entry, looked up): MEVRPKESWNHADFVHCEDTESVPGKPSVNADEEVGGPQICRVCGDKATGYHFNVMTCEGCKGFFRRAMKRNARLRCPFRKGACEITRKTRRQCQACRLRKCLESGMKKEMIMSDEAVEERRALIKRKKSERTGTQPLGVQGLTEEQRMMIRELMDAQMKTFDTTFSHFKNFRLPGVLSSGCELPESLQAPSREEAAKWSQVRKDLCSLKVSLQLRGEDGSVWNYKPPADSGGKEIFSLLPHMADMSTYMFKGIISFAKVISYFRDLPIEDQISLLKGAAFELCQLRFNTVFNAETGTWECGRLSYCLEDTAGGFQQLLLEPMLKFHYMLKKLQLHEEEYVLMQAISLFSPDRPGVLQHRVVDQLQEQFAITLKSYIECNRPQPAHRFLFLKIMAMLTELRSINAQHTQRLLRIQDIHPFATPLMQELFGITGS
How it was run: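 Compound-induced hPXR transactivation of a CYP3A4 luciferase reporter was scored in HepG2 PXR-Luc cells over 24 hr at 37 C, 5% CO2, by luminescence.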

[6] = biological target: Cytochrome P450 2C19 (Homo sapiens) (UniProt P33261); test: Cytochrome P450 Family 2 Subfamily C Member 19 (CYP2C19) small molecule antagonists: luciferase reporter qHTS assay (AID 1671197); conditions: P450-Glo CYP2C19 enzyme, luciferin luminescence, 1 h; series mostly up to 115 µM; also: nearly all actives have a fitted effect of over 65% in size; also: potency is read from the fitted curve at half-maximal effect
Cytochrome P450 2C19 (Homo sapiens), sequence (P33261 whole entry, looked up): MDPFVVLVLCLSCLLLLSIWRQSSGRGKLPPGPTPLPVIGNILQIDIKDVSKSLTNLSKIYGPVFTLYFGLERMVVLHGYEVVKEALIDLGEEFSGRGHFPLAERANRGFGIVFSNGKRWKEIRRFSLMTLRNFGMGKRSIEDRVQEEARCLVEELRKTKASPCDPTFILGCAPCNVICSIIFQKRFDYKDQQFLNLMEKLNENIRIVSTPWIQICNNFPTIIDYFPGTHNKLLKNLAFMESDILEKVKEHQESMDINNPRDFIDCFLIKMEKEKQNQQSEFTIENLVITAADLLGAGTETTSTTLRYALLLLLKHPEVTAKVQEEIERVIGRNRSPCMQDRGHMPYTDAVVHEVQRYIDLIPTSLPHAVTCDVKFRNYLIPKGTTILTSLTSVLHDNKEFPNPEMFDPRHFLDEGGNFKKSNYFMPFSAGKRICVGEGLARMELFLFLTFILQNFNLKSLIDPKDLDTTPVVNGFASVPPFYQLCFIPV
How it was run: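 Luminescent readout of CYP2C19 activity: luciferin product detected 20 min after adding detection reagent. Before that, compound and enzyme-substrate mix preincubated 10 min at room temperature; NADPH-regenerating system started a 1 h, 37C reaction. Ketoconazole as positive control.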

[7] = biological target: Cytochrome P450 2C9 (Homo sapiens) (UniProt P11712); test: Cytochrome P450 Family 2 Subfamily C Member 9 (CYP2C9) small molecule antagonists: luciferase reporter qHTS assay (AID 1671198); conditions: P450-Glo CYP2C9 enzyme assay, luciferin luminescence; series mostly up to 115 µM; also: nearly all actives have a fitted effect of over 50% in size; also: potency is read from the fitted curve at half-maximal effect
Cytochrome P450 2C9 (Homo sapiens), sequence (P11712 whole entry, looked up): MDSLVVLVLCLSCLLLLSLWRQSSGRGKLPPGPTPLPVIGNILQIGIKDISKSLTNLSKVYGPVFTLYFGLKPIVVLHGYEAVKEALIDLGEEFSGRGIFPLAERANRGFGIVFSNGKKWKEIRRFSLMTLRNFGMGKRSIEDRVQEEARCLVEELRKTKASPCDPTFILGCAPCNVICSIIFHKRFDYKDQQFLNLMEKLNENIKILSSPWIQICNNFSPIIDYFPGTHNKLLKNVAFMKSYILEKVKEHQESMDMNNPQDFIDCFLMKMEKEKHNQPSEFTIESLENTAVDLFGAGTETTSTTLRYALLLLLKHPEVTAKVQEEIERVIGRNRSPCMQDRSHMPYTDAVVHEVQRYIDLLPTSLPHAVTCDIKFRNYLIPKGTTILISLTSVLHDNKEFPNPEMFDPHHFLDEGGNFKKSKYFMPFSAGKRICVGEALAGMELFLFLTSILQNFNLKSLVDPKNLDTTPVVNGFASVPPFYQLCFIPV
How it was run: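 P450-Glo proluciferin substrate with CYP2C9 enzyme; 10 min RT preincubation, then NADPH regeneration 1 h at 37C; luciferin detection reagent 20 min RT, luminescence in relative luminescence units.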

[8] = biological target: Cytochrome P450 1A2 (Homo sapiens) (UniProt P05177); test: Cytochrome P450 Family 1 Subfamily A Member 2 (CYP1A2) small molecule antagonists: luciferase reporter qHTS assay (AID 1671199); conditions: P450-Glo CYP1A2 enzyme, luciferin luminescence, 1 h; series mostly up to 53 µM; also: nearly all actives have a fitted effect of over 50% in size; also: potency is read from the fitted curve at half-maximal effect
Cytochrome P450 1A2 (Homo sapiens), sequence (P05177 whole entry, looked up): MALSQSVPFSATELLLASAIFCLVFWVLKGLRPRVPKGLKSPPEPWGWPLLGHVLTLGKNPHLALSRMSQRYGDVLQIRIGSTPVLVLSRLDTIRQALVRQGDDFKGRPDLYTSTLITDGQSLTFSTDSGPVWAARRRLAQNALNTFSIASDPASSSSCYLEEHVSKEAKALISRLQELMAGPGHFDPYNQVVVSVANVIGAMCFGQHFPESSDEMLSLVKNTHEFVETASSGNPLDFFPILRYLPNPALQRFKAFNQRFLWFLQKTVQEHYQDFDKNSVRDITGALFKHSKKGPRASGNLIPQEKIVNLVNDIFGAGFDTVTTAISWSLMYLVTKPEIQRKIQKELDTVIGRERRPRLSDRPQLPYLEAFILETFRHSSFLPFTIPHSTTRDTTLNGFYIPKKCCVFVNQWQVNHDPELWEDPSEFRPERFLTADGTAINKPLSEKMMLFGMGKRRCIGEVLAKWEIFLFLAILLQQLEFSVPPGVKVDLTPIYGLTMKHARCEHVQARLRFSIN
How it was run: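 Enzymatic CYP1A2 assay, human, luminescent: 10 min compound–enzyme–substrate preincubation, 1 h NADPH-dependent turnover, 20 min detection step, room temperature throughout. Reduced light indicates lower CYP1A2 activity.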

[9] = biological target: Voltage-gated inwardly rectifying potassium channel KCNH2 (Homo sapiens) (UniProt Q12809); test: Human Ether-a-go-go-Related Gene (hERG) channel small molecule antagonists: fluorescence cell-based qHTS assay (AID 1671200); conditions: hERG-U2OS cells, FluxOR thallium flux fluorescence; series mostly up to 76.8 µM; also: nearly all actives have a fitted effect of over 50% in size; also: potency is read from the fitted curve at half-maximal effect
Voltage-gated inwardly rectifying potassium channel KCNH2 (Homo sapiens), sequence (Q12809 whole entry, looked up): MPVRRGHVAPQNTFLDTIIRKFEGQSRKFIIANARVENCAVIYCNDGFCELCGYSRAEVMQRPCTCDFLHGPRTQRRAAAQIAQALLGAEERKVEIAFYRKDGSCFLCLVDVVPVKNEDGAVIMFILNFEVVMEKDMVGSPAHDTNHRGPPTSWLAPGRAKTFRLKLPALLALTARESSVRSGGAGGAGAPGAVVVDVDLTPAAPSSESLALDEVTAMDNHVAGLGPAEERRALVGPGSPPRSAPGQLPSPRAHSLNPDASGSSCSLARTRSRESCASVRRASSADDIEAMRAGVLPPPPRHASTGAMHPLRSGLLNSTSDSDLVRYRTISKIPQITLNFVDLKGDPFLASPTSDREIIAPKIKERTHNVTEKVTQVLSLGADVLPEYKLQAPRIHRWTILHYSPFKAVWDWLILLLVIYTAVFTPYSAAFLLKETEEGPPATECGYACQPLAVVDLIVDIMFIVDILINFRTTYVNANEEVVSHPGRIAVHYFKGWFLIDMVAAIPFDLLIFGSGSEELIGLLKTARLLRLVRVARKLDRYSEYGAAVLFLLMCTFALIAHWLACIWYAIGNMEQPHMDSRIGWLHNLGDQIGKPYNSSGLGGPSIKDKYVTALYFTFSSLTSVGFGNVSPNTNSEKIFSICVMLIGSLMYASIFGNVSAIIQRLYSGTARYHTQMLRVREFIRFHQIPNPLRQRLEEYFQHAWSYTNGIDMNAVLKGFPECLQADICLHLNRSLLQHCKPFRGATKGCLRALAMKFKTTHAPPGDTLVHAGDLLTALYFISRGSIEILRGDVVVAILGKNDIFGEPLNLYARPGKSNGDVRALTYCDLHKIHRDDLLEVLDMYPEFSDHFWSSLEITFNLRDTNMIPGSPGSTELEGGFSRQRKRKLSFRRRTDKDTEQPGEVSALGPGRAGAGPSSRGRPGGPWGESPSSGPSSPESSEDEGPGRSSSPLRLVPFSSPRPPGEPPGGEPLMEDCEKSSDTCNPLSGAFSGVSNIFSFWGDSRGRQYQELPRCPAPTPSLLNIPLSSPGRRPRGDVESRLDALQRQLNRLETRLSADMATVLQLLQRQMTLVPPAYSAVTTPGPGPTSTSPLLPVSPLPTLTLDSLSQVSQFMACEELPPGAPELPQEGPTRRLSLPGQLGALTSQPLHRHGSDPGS
How it was run: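 Thallium served as the potassium surrogate; its influx into dye-loaded U2OS cells carrying the channel was measured by fluorescence over 2 min.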

[10] = biological target: Cytochrome P450 3A4 (Homo sapiens) (UniProt P08684); test: Cytochrome P450 Family 3 Subfamily A Member 4 (CYP3A4) small molecule antagonists: luciferase reporter qHTS assay (AID 1671201); conditions: P450-Glo CYP3A4 enzyme, luciferin luminescence, 1 h; series mostly up to 115 µM; also: nearly all actives have a fitted effect of over 50% in size; also: potency is read from the fitted curve at half-maximal effect
Cytochrome P450 3A4 (Homo sapiens), sequence (P08684 whole entry, looked up): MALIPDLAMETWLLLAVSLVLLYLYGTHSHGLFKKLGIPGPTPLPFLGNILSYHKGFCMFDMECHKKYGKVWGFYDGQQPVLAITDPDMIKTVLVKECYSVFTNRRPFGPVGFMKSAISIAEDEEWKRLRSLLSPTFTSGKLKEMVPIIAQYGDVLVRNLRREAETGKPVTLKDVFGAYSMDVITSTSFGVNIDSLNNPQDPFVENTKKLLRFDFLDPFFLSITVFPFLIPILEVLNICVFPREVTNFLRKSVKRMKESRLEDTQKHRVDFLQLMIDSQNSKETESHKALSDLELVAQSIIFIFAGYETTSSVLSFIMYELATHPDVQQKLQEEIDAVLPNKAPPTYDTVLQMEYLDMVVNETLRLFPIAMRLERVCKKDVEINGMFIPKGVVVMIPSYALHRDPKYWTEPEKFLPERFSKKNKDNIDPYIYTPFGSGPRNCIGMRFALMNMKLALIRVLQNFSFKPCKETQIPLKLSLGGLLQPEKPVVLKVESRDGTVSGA
How it was run: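 Relative luminescence units after 20 min with luciferin detection reagent served as read-out. Beforehand, CYP3A4 turned over a proluciferin substrate for 1 h at room temperature with NADPH regeneration, following 10 min compound preincubation.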

[11] = biological target: Cytochrome P450 2D6 (Homo sapiens) (UniProt P10635); test: Cytochrome P450 Family 2 Subfamily D Member 6 (CYP2D6) small molecule antagonists: luciferase reporter qHTS assay (AID 1671196); conditions: P450-Glo CYP2D6 enzyme assay, luciferin luminescence, 1 h; series mostly up to 115 µM; also: nearly all actives have a fitted effect of over 50% in size; also: potency is read from the fitted curve at half-maximal effect
Cytochrome P450 2D6 (Homo sapiens), sequence (P10635 whole entry, looked up): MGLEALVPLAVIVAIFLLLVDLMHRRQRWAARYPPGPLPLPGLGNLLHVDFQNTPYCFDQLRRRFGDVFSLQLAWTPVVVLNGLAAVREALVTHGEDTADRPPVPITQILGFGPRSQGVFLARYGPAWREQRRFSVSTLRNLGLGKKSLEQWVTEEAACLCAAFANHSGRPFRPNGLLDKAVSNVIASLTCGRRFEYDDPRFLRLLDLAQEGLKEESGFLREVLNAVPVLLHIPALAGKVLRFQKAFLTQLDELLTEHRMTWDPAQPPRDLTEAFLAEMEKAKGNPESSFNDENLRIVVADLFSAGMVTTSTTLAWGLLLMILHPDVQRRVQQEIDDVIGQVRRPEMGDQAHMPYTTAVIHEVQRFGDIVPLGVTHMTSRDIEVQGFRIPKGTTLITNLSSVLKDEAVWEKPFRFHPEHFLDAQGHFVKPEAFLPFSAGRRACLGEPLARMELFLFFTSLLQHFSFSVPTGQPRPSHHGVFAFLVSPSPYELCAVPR
How it was run: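 Each well received CYP2D6 with its proluciferin substrate and chemical, sat 10 min, then got NADPH regeneration solution for 1 h at room temperature. Luminescence in RLU served as the activity measure.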

[12] = biological target: Nuclear receptor subfamily 1 group I member 2 (Homo sapiens) (UniProt O75469); test: CYP3A4 induction through human pregnane X receptor (PXR) by small molecules, qHTS assay (AID 1346984); conditions: DPX-2 HepG2 PXR, CYP3A4-luciferin luminescence, 24 h; series mostly up to 46.1 µM; also: nearly all actives have a fitted effect of over 40% in size
How it was run: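 Readings come from a luciferase reporter: DPX-2 cells, which are HepG2 cotransfected with PXR and a CYP3A4-promoter construct, were exposed to test compounds for 24 h at 37C before One-Glo detection.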

[13] = biological target: Nuclear receptor subfamily 1 group I member 2 (Homo sapiens) (UniProt O75469); test: Human pregnane X receptor (PXR) activation by small molecules, qHTS assay (AID 1346985); conditions: DPX-2 HepG2 CYP3A4-luciferase, 24 h; series mostly up to 38.3 µM; also: potency is read from the fitted curve at half-maximal effect; nearly all actives have a fitted effect of over 40% in size
How it was run: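 DPX-2 cells (HepG2 co-transfected with a PXR response element and a CYP3A4-promoter luciferase construct) were seeded at 2,000 per well, rested 5 hr at 37C, then exposed to DMSO-dissolved compounds for 24 hr. Activation was read as luciferase luminescence.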

Structure (SMILES)	Potency [1]	Potency [2]	outcome [3]	Potency [4]	Potency [5]	Potency [6]	Potency [7]	Potency [8]	Potency [9]	Potency [10]	Potency [11]	Potency [12]	Potency [13]
Nc1ccc(S(=O)(=O)O)cc1	inactive	inactive	inactive	inactive	inactive	inactive	inactive	inactive	inactive	inactive			
CC(=N\O)/C(C)=N/O	inactive	inactive	inactive	inactive	inactive		inactive	35.6 µM (active)	inactive	inactive			
CC(C)CCCCCOC(=O)CCCCC(=O)OCCCCCC(C)C	inactive	inactive	inactive	inactive		inactive	63.3 µM (active)	inactive	inactive	35.6 µM (active)	inactive		
CN(C(=O)C(Cl)Cl)c1ccc(OC(=O)c2ccco2)cc1	inactive	inactive	inactive	inactive	inactive		15.5 µM (active)	inactive	inactive	inactive			
COc1cc2c(cc1OC)-c1cc(=Nc3c(C)cc(C)cc3C)n(C)c(=O)n1CC2	inactive	29.8 µM (active)	inactive		9.44 µM (active)	17.4 µM (active)	1.1 µM (active)	inactive				inactive	6.31 µM (active)
CCOC(=O)[C@@H](C)Oc1ccc(Oc2nc3ccc(Cl)cc3o2)cc1	inactive	inactive	inactive	inactive	61.1 µM (active)	79.6 µM (active)	35.6 µM (active)		19.5 µM (active)				
C=CC(=O)NCOCC(C)C	inactive	inactive	inactive	inactive	inactive	inactive	inactive		inactive	inactive			
Cc1ccnc2ccccc12	inactive	inactive	inactive	inactive	inactive	inactive	inactive		inactive	inactive			
Cc1occc1C(=O)Nc1ccc(C(=O)N2CCC(F)(F)/C(=C\C(=O)N3CCC(N4CCCCC4)CC3)c3ccccc32)cc1	inactive	inactive	inactive		19.1 µM (active)	inactive		9.9 µM (active)	6.09 µM (active)	0.394 µM (active)	2.79 µM (active)		
CC(=O)Nc1ccc(N)cc1	inactive	inactive	inactive	inactive		inactive		40.5 µM (active)	inactive	28.7 µM (active)	40.5 µM (active)		
NC(=O)Nc1ccc(Cl)c(Cl)c1	inactive	inactive	inactive	inactive	48.4 µM (active)			8.91 µM (active)	inactive	inactive			
O=C(CCCCCCCCC#CI)Oc1ccccc1	inactive	inactive	inactive	inactive	inactive	inactive	17.4 µM (active)		inactive	inactive			
CCCCOC(=O)CCS	inactive	inactive	inactive	inactive	inactive		63.3 µM (active)		inactive				
CCc1nn(CCCN2CCN(c3cccc(Cl)c3)CC2)c(=O)n1CCOc1ccccc1	inactive	29.8 µM (active)	inactive		3.76 µM (active)		inactive	inactive	1.51 µM (active)		4.9 µM (active)	inactive	
CCCOc1ccc(S(=O)(=O)N2CCN(CC)CC2)cc1-c1nc2c(CC)n(Cc3ccccn3)nc2c(=O)[nH]1	inactive	inactive	inactive		10.9 µM (active)	71 µM (active)	3.17 µM (active)	inactive	21.9 µM (active)		inactive		
O=Cc1c(Cl)cccc1Cl	inactive	inactive	inactive	inactive	inactive	inactive	inactive		inactive	inactive			
Cc1ccc(Nc2nccc(N(C)c3ccc4c(C)n(C)nc4c3)n2)cc1S(N)(=O)=O	inactive	26.6 µM (active)	inactive		2.66 µM (active)	inactive	15.5 µM (active)	inactive	inactive		inactive		
COc1ccc(C(=O)c2cccc(O)c2)c(OC)c1	inactive	inactive	inactive		61 µM (active)	3.55 µM (active)	inactive		inactive	31.7 µM (active)	inactive		
C=CC(C)(O)CCCC(C)CCCC(C)CCCC(C)C (centres undefined)	inactive	inactive	inactive	inactive	24.2 µM (active)	inactive		35.4 µM (active)	inactive	inactive			
